From the antibiotic and cytotoxicity screens of Wong et al. (2023)
Among all 39,000 compounds or so, about 1,500 (3.8%) were called active. The entries come from a sample that favours actives as a whole.

The molecules below were run on HSkMC (human skeletal muscle cells) (assay: cytotoxicity call (relative viability < 0.9)). Conditions: 10 µM.

**Q.** With `C[C@@H]1CCCCO[C@@H](CN(C)CC2CCCCC2)[C@H](C)CN([C@@H](C)CO)C(=O)c2cc(NC(=O)Nc3ccc(F)cc3)ccc2O1` as the molecule, how does the cytotoxicity call read?
**A.** inactive

**Q.** How did the cytotoxicity call turn out when `CCCC#Cc1ccc2c(c1)O[C@@H](CN(C)Cc1ccc3c(c1)OCO3)[C@H](C)CN([C@H](C)CO)S2(=O)=O` was run?
**A.** inactive

**Q.** Which cytotoxicity call does the source give for `CN(C)CC#Cc1ccc([C@@H]2[C@H](CO)N3CCCCN(C(=O)CN(C)C)C[C@@H]23)cc1` here?
**A.** inactive

**Q.** How did the cytotoxicity call turn out when `C=CCC[C@H](Cc1ccc(F)cc1)C(=O)O[C@H](CNC(=O)[C@H](CC=C)CC(=O)N(CCO)Cc1ccccc1)c1ccccc1` was run?
**A.** inactive

**Q.** With `C[C@@H]1CN([C@@H](C)CO)C(=O)c2c(c3ccccc3n2C)-c2ccccc2CO[C@H]1CN(C)Cc1ccc(-c2ccccc2)cc1` as the molecule, how does the cytotoxicity call read?
**A.** inactive

**Q.** How did the cytotoxicity call turn out when `COc1cccc(S(=O)(=O)N(C)C[C@H]2Oc3ncc(-c4cccc(C(=O)N(C)C)c4)cc3C(=O)N([C@@H](C)CO)C[C@@H]2C)c1` was run?
**A.** inactive

**Q.** `C[C@@H]1CCCCO[C@@H](CN(C)CC2CCCCC2)[C@H](C)CN([C@@H](C)CO)C(=O)c2cc(NC(=O)Nc3ccc(C(F)(F)F)cc3)ccc2O1` was tested. Which cytotoxicity call did it give?
**A.** active

**Q.** With `C[C@@H]1CN([C@H](C)CO)C(=O)c2cc(NC(=O)Nc3ccc(F)cc3)ccc2O[C@@H](C)CCCCO[C@@H]1CN(C)CC1CCCCC1` as the molecule, how does the cytotoxicity call read?
**A.** active

**Q.** With `C[C@@H]1CCCCO[C@@H](CN(C)S(=O)(=O)c2ccc(Cl)cc2)[C@H](C)CN([C@@H](C)CO)C(=O)c2cc(NS(=O)(=O)c3cccs3)ccc2O1` as the molecule, how does the cytotoxicity call read?
**A.** inactive

**Q.** For `C[C@@H]1CCCCO[C@H](CN(C)C(=O)C2CCCCC2)[C@@H](C)CN([C@H](C)CO)C(=O)c2cc(NC(=O)Cc3ccccc3)ccc2O1`, which cytotoxicity call is on record?
**A.** inactive

**Q.** With `C/C=C/c1ccc2c(c1)O[C@H](CN(C)Cc1ccc(C(=O)O)cc1)[C@H](C)CN([C@@H](C)CO)S2(=O)=O` as the molecule, how does the cytotoxicity call read?
**A.** inactive

**Q.** With `C[C@H](CO)N1C[C@H](C)[C@@H](CN(C)C(=O)Nc2ccc(F)cc2)Oc2ccc(NC(=O)Nc3cccc4ccccc34)cc2CC1=O` as the molecule, how does the cytotoxicity call read?
**A.** inactive

**Q.** With `CCCCN(CCCC)CCCOC(=O)c1ccc(N)cc1.O=S(=O)(O)O` as the molecule, how does the cytotoxicity call read?
**A.** inactive

**Q.** With `C[C@@H]1CN([C@H](C)CO)C(=O)Cc2cc(NC(=O)Nc3ccccc3)ccc2O[C@H]1CN(C)Cc1ccc(Cl)c(Cl)c1` as the molecule, how does the cytotoxicity call read?
**A.** active

**Q.** Which cytotoxicity call does the source give for `O=C(C[C@@H]1C[C@H]2c3cc(NC(=O)Nc4ccc(C(F)(F)F)cc4)ccc3O[C@H]2[C@H](CO)O1)NCc1ccc(Cl)cc1` here?
**A.** active

**Q.** How did the cytotoxicity call turn out when `COc1ccc(NC(=O)N(C)C[C@@H]2Oc3ccc(NS(=O)(=O)c4c(C)noc4C)cc3C(=O)N([C@@H](C)CO)C[C@@H]2C)cc1` was run?
**A.** inactive

**Q.** How did the cytotoxicity call turn out when `Cc1ccc(S(=O)(=O)Nc2ccc3c(c2)CC(=O)N([C@H](C)CO)C[C@@H](C)[C@H](CN(C)Cc2ccc(Cl)c(Cl)c2)O3)cc1` was run?
**A.** inactive

**Q.** Which cytotoxicity call does the source give for `C[C@@H]1CN([C@@H](C)CO)C(=O)c2cc(NS(=O)(=O)c3ccc(Cl)cc3)ccc2O[C@@H](C)CCCCO[C@H]1CN(C)Cc1ccc(C(F)(F)F)cc1` here?
**A.** active

**Q.** For `COc1ccc(NC(=O)Nc2ccc3c(c2)C(=O)N([C@@H](C)CO)C[C@H](C)[C@@H](CN(C)Cc2ccc(Cl)c(Cl)c2)OCCCC[C@@H](C)O3)cc1`, which cytotoxicity call is on record?
**A.** inactive

**Q.** For `C[C@@H]1CN([C@@H](C)CO)C(=O)c2cccc(NS(=O)(=O)c3ccc(F)cc3)c2O[C@@H]1CN(C)C(=O)Nc1ccc(C(F)(F)F)cc1`, which cytotoxicity call is on record?
**A.** inactive

**Q.** For `C[C@H](CO)N1C[C@H](C)[C@@H](CN(C)S(=O)(=O)c2cn(C)cn2)Oc2ccc(NC(=O)Cn3cnnn3)cc2C1=O`, which cytotoxicity call is on record?
**A.** inactive

**Q.** Which cytotoxicity call does the source give for `CC(C)CC#Cc1ccc2c(c1)O[C@H](CN(C)C(=O)c1ccncc1)[C@H](C)CN([C@@H](C)CO)S2(=O)=O` here?
**A.** inactive

**Q.** `C[C@H](CO)N1C[C@H](C)[C@H](CN(C)C(=O)c2ccccc2)OCCCC[C@H](C)Oc2ccc(NS(=O)(=O)c3ccccc3)cc2C1=O` was tested. Which cytotoxicity call did it give?
**A.** inactive

**Q.** With `COc1cc(-c2ccc(NN=C3C=Cc4c(S(=O)(=O)O)cc(S(=O)(=O)O)c(N)c4C3=O)c(OC)c2)ccc1NN=C1C=Cc2c(S(=O)(=O)O)cc(S(=O)(=O)O)c(N)c2C1=O` as the molecule, how does the cytotoxicity call read?
**A.** active

**Q.** How did the cytotoxicity call turn out when `Nc1ncn(C2OC(CO)C(O)C2O)c(=O)n1` (stereo not given) was run?
**A.** inactive

**Q.** Which cytotoxicity call does the source give for `COc1ccc(S(=O)(=O)N(C)C[C@@H]2OCCCC[C@H](C)Oc3ccc(NC(=O)Nc4ccc(C(F)(F)F)cc4)cc3C(=O)N([C@@H](C)CO)C[C@H]2C)cc1` here?
**A.** inactive

**Q.** For `C[C@H](CO)N1C[C@H](C)[C@@H](CN(C)Cc2ccc(C(F)(F)F)cc2)Oc2c(NC(=O)Nc3ccccc3)cccc2C1=O`, which cytotoxicity call is on record?
**A.** inactive

**Q.** For `COCC#Cc1ccc2c(c1)O[C@H](CN(C)S(=O)(=O)c1ccc(F)cc1)[C@@H](C)CN([C@H](C)CO)S2(=O)=O`, which cytotoxicity call is on record?
**A.** inactive

**Q.** `CC(C)(ON=C(C(=O)NC1C(=O)N2C(C(=O)[O-])=C(C[n+]3ccccc3)CSC12)c1csc(N)n1)C(=O)O` (stereo not given) was tested. Which cytotoxicity call did it give?
**A.** inactive

**Q.** With `C[C@H]1CN([C@@H](C)CO)C(=O)Cc2cc(NC(=O)Nc3cccc(C(F)(F)F)c3)ccc2O[C@H]1CN(C)S(=O)(=O)c1ccc(Oc2ccccc2)cc1` as the molecule, how does the cytotoxicity call read?
**A.** inactive

**Q.** How did the cytotoxicity call turn out when `C[C@@H]1CN([C@@H](C)CO)C(=O)c2cc(NC(=O)C3CCCCC3)ccc2O[C@@H](C)CCCCO[C@H]1CN(C)C(=O)Nc1ccccc1` was run?
**A.** inactive

**Q.** How did the cytotoxicity call turn out when `C[C@H](CO)N1C[C@H](C)[C@@H](CN(C)S(C)(=O)=O)Oc2ccc(NC(=O)Nc3ccc(C(F)(F)F)cc3)cc2CC1=O` was run?
**A.** inactive

**Q.** For `C[C@@H]1CN([C@H](C)CO)C(=O)Cc2cc(NC(=O)Nc3ccccc3)ccc2O[C@H]1CN(C)Cc1ccc(Oc2ccccc2)cc1`, which cytotoxicity call is on record?
**A.** inactive

**Q.** How did the cytotoxicity call turn out when `COc1ccc(S(=O)(=O)N(C)C[C@H]2Oc3ccc(NC(=O)Nc4cccc5ccccc45)cc3C(=O)N([C@H](C)CO)C[C@H]2C)cc1` was run?
**A.** inactive

**Q.** How did the cytotoxicity call turn out when `COc1ccc(C[C@H](N)C(=O)N[C@H]2[C@@H](O)[C@H](n3cnc4c(N(C)C)ncnc43)O[C@@H]2CO)cc1` was run?
**A.** active

**Q.** `C[C@@H]1CN([C@@H](C)CO)C(=O)c2cccc(NC(=O)c3cnccn3)c2O[C@H]1CN(C)S(=O)(=O)c1ccc(Cl)cc1` was tested. Which cytotoxicity call did it give?
**A.** inactive

**Q.** Which cytotoxicity call does the source give for `COc1ccc(NC(=O)Nc2ccc3c(c2)C(=O)N([C@H](C)CO)C[C@H](C)[C@H](CN(C)Cc2ccc(Cl)c(Cl)c2)OCCCC[C@H](C)O3)cc1` here?
**A.** active

**Q.** Which cytotoxicity call does the source give for `COc1ccc(S(=O)(=O)Nc2cccc3c2O[C@@H](CN(C)S(=O)(=O)c2cn(C)cn2)[C@H](C)CN([C@H](C)CO)C3=O)cc1` here?
**A.** inactive

**Q.** For `C[C@@H]1CCCCO[C@@H](CN(C)S(=O)(=O)c2ccc(Cl)cc2)[C@@H](C)CN([C@H](C)CO)C(=O)c2cc(NC(=O)Nc3cccc4ccccc34)ccc2O1`, which cytotoxicity call is on record?
**A.** inactive

**Q.** `C[C@@H]1CN([C@@H](C)CO)C(=O)c2cc(NC(=O)Nc3ccc(F)cc3)ccc2O[C@@H](C)CCCCO[C@@H]1CN(C)C(=O)C1CCCCC1` was tested. Which cytotoxicity call did it give?
**A.** inactive
